Rows were chosen to be rich in hits. Some 4% of all compounds tested hit in one or more screens of this group.
KKLEB cytotox = CF airway cell cytotoxicity counter-screen. KKLEB CF airway cells viability, ATPlite luminescence, overnight; hits give low values; cells stimulated with P. aeruginosa culture filtrate. activity change (cytotoxicity), % at 5 µM. hit rate 0.36% among 360,000. AID 602141;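 active means corrected activity change at or below -50% at 5 µM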
Peg3 prom inh = reduces Peg3 promoter-driven luciferase expression in HeLa. HeLa PEG-Prom luciferase reporter, luminescence, overnight. inhibition, % at 20 µM. hit rate 1.7% among 360,000;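 active means inhibition of at least 50% at 20 µM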
HIF-2a block = HIF-2a inhibition. 786-0 RCC cells HIF-2a reporter, luciferase luminescence, overnight. inhibition, % at 18.8 µM. hit rate 0.72% among 360,000. AID 624352;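 active means inhibition of the luminescence signal of 40% or more relative to plate controls, in a single-dose primary screen at 18.75 µM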
TWEAK-Fn14 inh = TWEAK-Fn14 signaling inhibition | TWEAK-stimulated Fn14 reporter cells, luciferase luminescence, 8 h | inhibition, % at 10 µM | hit rate 2% among 360,000; in the data active means inhibition above about 50%
TROY NFkB inh = inhibitors of TROY-dependent NF-kB signaling | AID 1347056 | hit rate 0.98% among 360,000 | Q293 LMP1-TROYcd NF-kB luciferase reporter, 4 h | inhibition, % at 10 µM;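 active means compounds whose plate-normalised and pattern-corrected inhibition of the luciferase reporter signal at the single screening dose is 50% or more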
CF NFkB block = blocks PAF-induced NF-kB reporter in cystic fibrosis cells; KKLEB NF-kB-GFP reporter, GFP fluorescence overnight; inhibition, % at 5 µM; hit rate 0.86% among 360,000;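 active means at least 50% inhibition at 5 µM, scaled per plate between neutral and stimulator controls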;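 further: PAF is a Pseudomonas aeruginosa culture filtrate used as stimulus; plate controls were PAF-stimulated DMSO wells for no effect and unstimulated DMSO wells for full effect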
Mdm2-MdmX confirm = confirmation of inhibitors of human Mdm2/MdmX interaction, set 2 | shares compounds with HIF-2a block | SaOS-2 split-luciferase Mdm2/MdmX complementation, luminescence | inhibition, % at 8 µM | hit rate 99% among 740 | AID 504601;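 active means mean inhibition of the luminescence signal across two replicates at or above 26 percent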
HIF-2a inh conf = confirmation of HIF-2a inhibitors. shares compounds with HIF-2a block. 786-0 RCC cells, HIF-2a luciferase reporter luminescence, overnight. inhibition, % at 18.8 µM. hit rate 56% among 1,800. AID 651580;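 active means mean inhibition across four replicates of at least 40 percent at the single tested concentration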
HIF-1a cs = inhibits HIF-1a reporter, a counter-screen for HIF-2a inhibitors. shares compounds with HIF-2a block. MiaPaCa-2 HIF-1a luciferase reporter, desferoxamine, overnight. inhibition, % at 18.8 µM. hit rate 72% among 1,800;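 active means mean inhibition of the reporter signal across four replicates at the single tested dose of 50% or more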
The depositor's hits bear a star; / = not tested or not shown.

SMILES | KKLEB cytotox | Peg3 prom inh | HIF-2a block | TWEAK-Fn14 inh | TROY NFkB inh | CF NFkB block | HIF-2a inh conf | HIF-1a cs | others
COC(=O)c1cc(=O)n(Cc2ccc3c(c2)OCO3)c(=Nc2ccc(F)c(Cl)c2)s1 | -15 | 57* | 53* | 31 | -5 | 44 | 6 | 59*
CCN(CC)c1ccc(/C=N/NC(=O)c2cccc(S(=O)(=O)N3CCOCC3)c2)c(O)c1 | -17 | 38 | 10 | -2 | 0 | 4 | / | / | Mdm2-MdmX confirm=91*
Cc1nc2nc(C)c(NS(=O)(=O)c3ccc4c(c3)CCCC4)c(=O)n2[nH]1 | 10 | -5 | 8 | 8 | 7 | 13 | / | /
COc1cc(OC)c(OC)cc1CNCc1ccco1 | 8 | 8 | 22 | 3 | 9 | -4 | / | /
CCOC(=O)c1ccc(NC(=O)Cn2ncc(Cl)c(Cl)c2=O)cc1 | -95* | 104* | 89* | 99* | 75* | 89* | 98* | 105* | Mdm2-MdmX confirm=103*
CC1=CC(C)(C)Nc2ccc(OC(=O)CN3C(=O)c4cccc5cccc(c45)C3=O)cc21 | 5 | -23 | 74* | 52* | 5 | -5 | 89* | 72*
CC(C)[C@H](NS(=O)(=O)c1ccccc1)C(=O)OCC(=O)N1N=C(c2ccc(Cl)cc2)CC1c1ccco1 (some centres undefined) | -1 | 5 | 50* | 56* | 39 | 20 | -3 | 89*
CCCN(CCC)CCCNC(=O)CC(C(=O)N1CCc2ccccc21)n1ccnc1 (centres undefined) | -25 | 2 | -15 | 22 | 10 | -13 | / | /
CNC(=O)/C(C#N)=c1\s/c(=C/C(=O)OC)c(=O)n1-c1ccccc1 | -1 | -14 | 32 | -9 | 9 | -1 | / | /
COC(=O)COc1ccc(S(=O)(=O)N2CCN(c3ccccc3F)CC2)cc1 | 5 | 11 | 66* | -4 | 9 | -2 | 12 | -1
Cc1nn(C)c(C)c1NS(=O)(=O)c1ccccc1 | 1 | 18 | 12 | 29 | / | -8 | / | /
O=C(CCl)N1N=C(c2cccs2)CC1c1ccco1 (centres undefined) | -18 | 41 | 19 | 67* | 1 | 16 | / | / | Mdm2-MdmX confirm=103*
CCCCOc1cccc(C2/C(=C(\O)c3ccc4c(c3)OCCO4)C(=O)C(=O)N2CCN2CCOCC2)c1 (centres undefined) | 4 | -16 | -1 | 4 | -6 | -30 | / | /
CCC(Sc1ncccc1Nc1ccccn1)C(=O)O (centres undefined) | -18 | 0 | 11 | 3 | -12 | 5 | / | /
NNC(=O)c1cc2ccccc2cc1O | 7 | 39 | 69* | 91* | 21 | 8 | 81* | 75*
CC(=O)Nc1nc(-c2ccc3c(c2)CCN3C(=O)C2CC2)c(C)s1 | 6 | -15 | -63 | 12 | -23 | -21 | / | / | Mdm2-MdmX confirm=97*
CC(C)NC(=O)CN1C(=O)c2cccc3cccc1c23 | 1 | 18 | 13 | -3 | -1 | 4 | / | /
CCc1cc(C(=O)N2CCCC(Nc3ccc(F)c(F)c3)C2)n(C)n1 (centres undefined) | -1 | 15 | 11 | -2 | 0 | 1 | / | /
CC(C)(C)C(=O)N1CCN(c2ccc(NC(=O)c3ccc([N+](=O)[O-])o3)cc2)CC1 | -4 | 97* | 88* | -9 | -15 | 56* | 10 | 81*
Clc1ccc(OCCCCCN2CCOCC2)cc1 | 3 | -21 | -41 | -3 | 1 | -3 | / | /
CC(=O)/C=C1/C(=O)Nc2ccccc21 | -2 | 22 | 40* | 9 | -13 | -2 | 49* | 5
CC(C)Cc1nc2oc3c(Cl)ncnc3c2c2c1CCC2 | -16 | 106* | 67* | 90* | -7 | 35 | 49* | 108* | Mdm2-MdmX confirm=103*
COC(=O)c1c(NC(=O)c2nc3ccccc3s2)sc2c1CC(C)(C)NC2(C)C | -32 | 104* | 23 | -68 | -9 | 34 | / | / | Mdm2-MdmX confirm=93*
Cc1ccc(C)c(-c2nc3cc(N)ccc3o2)c1 | 13 | -167 | 65* | 67* | / | -30 | 70* | 28
CC(=O)Nc1cccc(C(=O)OCC(=O)N2CCC(c3ccccc3)=N2)c1 | 1 | -281 | -183 | -6 | -19 | -27 | / | /
SMILES | KKLEB cytotox | Peg3 prom inh | HIF-2a block | TWEAK-Fn14 inh | TROY NFkB inh | CF NFkB block | HIF-2a inh conf | HIF-1a cs | others
CCCC(=O)N1CCN(c2ccc(NC(=O)c3ccc([N+](=O)[O-])o3)cc2)CC1 | -63* | 100* | 94* | -6 | 5 | 90* | 64* | 97*
COc1ccc(C(=O)/C=C/C(=O)N(CC(=O)NC2CCCCC2)Cc2cccs2)c(O)c1 | -16 | 105* | 95* | 82* | 42 | 35 | 95* | 101*
CCCOc1ccc(C(=O)C(CN2CCOCC2)c2ccccc2)cc1 (centres undefined) | -29 | 94* | 63* | 13 | -24 | -7 | -8 | 100*
NC(=O)CSc1ncc(-c2ccc([N+](=O)[O-])cc2)[nH]1 | 4 | -16 | -51 | -10 | -5 | 5 | / | /
CCCS(=O)(=O)NC(=O)C1(C)CCN(C(=O)c2nc(C)oc2C)C1 (centres undefined) | 0 | 3 | 16 | -5 | -16 | 5 | / | /
OC(c1ccc(Cl)cc1)c1nccc2ccccc12 (centres undefined) | 0 | -13 | -41 | -5 | -21 | 2 | / | /
COC(=O)COc1ccc(S(=O)(=O)N2CCc3ccccc3C2)cc1C | 9 | 16 | 76* | -31 | 4 | -13 | 20 | -5
Cc1ccc(C2C(C#N)=C(N)N(c3ncn[nH]3)C3=C2C(=O)CC(C)(C)C3)cc1 (centres undefined) | -4 | 9 | 44* | -2 | 2 | 8 | 3 | 0
C#CCn1c(S(=O)(=O)Cc2ccc(C)cc2)nc(-c2ccccc2)c1-c1ccccc1 | 16 | 33 | -17 | -52 | -1 | -16 | / | / | Mdm2-MdmX confirm=100*
O=c1c(Br)c(Br)cnn1-c1ccccc1 | -85* | 108* | 96* | 93* | 77* | 90* | 99* | 107*
COc1ccc(NC(=O)/C(C#N)=C/c2c(C)nn(-c3ccc(F)cc3)c2Cl)cc1OC | -3 | 22 | 43* | 44 | 33 | 17 | 11 | 54*
COC(=O)[C@@]1(C)[C@H]2C(=O)N(Cc3ccccc3)C(=O)[C@H]2[C@H]2CN=C(SCc3ccc(C#N)cc3)N21 | 0 | 4 | 10 | 20 | 2 | -12 | / | /
COc1ccc(CCN2CC(C(=O)N(C)Cc3cccnc3)CC2=O)cc1OC (centres undefined) | 7 | -5 | 5 | -4 | 20 | 1 | / | /

Screening results: PubChem BioAssay, Sanford-Burnham Center for Chemical Genomics
